Molecules are shown by their SMILES. The campaign covered roughly 370,000 compounds. About 6,800 (1.8%) were called active. For the sample, actives were picked, then their nearest neighbours and some compounds at random. A number with no mark means an inactive call.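 The calls were made as follows: active = activation above a cutoff set at the mean of all screened compounds plus 3 SD (cut at about 10% in these data); inactive = the rest.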

The source of these data is PubChem BioAssay AID687014 (The Scripps Research Institute Molecular Screening Center, 2013).

In the assay the test system is Nuclear hormone receptor DAF-12 (Heterodera glycines), GAL4 fusion. Nature of the assay: hgDAF-12 GAL4 fusion reporter activation – cell-based, luminescence, HEK293, UAS-luciferase, primary screen (AID 687014).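 Also: 0% = DMSO wells and 100% = sodium butyrate wells.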 Particulars: HEK293 GAL4-hgDAF12 UAS-luciferase reporter, agonist luminescence; at 6.8 µM; active compounds read high; normalized to butyrate control. (In general: A reporter such as luciferase makes a cellular process visible.)
On to `COCC1CCCN(Cc2nc(-c3ccc4c(c3)OCO4)no2)C1` (stereo unspecified), for which the activation was 6.75%.
With `O=C(c1ccc(C(F)(F)F)cc1)C1CCCN(C(=O)c2csnn2)C1` (stereo unspecified), the activation is -0.18%.
As for `C=CCNc1nc(Nc2ccc(Cl)cc2)nc(OC)n1`, the figure is 2.81%; as for `Cc1cc(C)c(C#N)c(SCC(=O)Nc2ccccc2)n1`, 11.8% (active).
As for `Cc1ccc(/C=N/NC(=O)COc2ccccc2-c2ccccc2)cc1`, the figure is -6.53%.
`CSc1ccc(/C=N/NC(=O)c2cccc(Cl)c2)cc1`: the activation is 15.8% (active).
To `COc1ccc(CSc2nnc(-c3cccc(C)c3)n2C)cc1` belongs -0.32%.
To `CC(C)(C)OC(=O)N(Cc1ccccc1)Cc1ccc(OCc2cccc(NC(=O)c3ccccc3)c2)cc1` belongs 3.23%; to `Nc1ccc(C(=O)Nc2ccccc2N)cc1`, 66.9% (active); to `CC(=O)Nc1ccc(S(=O)(=O)NC2Cc3ccccc3C2)cc1`, -1.12%.
To `O=C(COc1cccc(-n2cnnn2)c1)NCCC1=CCCCC1` belongs -1.74%; to `COc1ccc(/C=C2/CCCc3ccccc3C2=O)cc1`, 16.7% (active); to `Cc1ccc2nc(-c3ccc(CN4CCC(n5cc(-c6ccccc6)[nH]c5=O)CC4)cc3)c(-c3ccccc3)nc2c1`, 0.94%.
For the molecule `O=C(N/N=C/c1sc(N2CCCCC2)nc1-c1cccs1)c1cccnc1`, the activation was 1.92%.
To `CCN(CC)C(=O)CSc1nc2ccccc2o1` belongs 4.9%.
To `CC(C)c1cc(C(N)=O)c(NC(=O)c2cccc(COc3ccc(Br)cc3)c2)s1` belongs 16.6% (active); to `O=C(c1c[nH]c2ccccc12)N1CCC(Oc2cccnc2)CC1`, 4.09%.
As for `C[C@@H](CN1C2=NC[C@@H](Cc3ccccc3)N2C[C@H]1Cc1ccc(O)cc1)NC(=O)CCC1CCCCC1`, the figure is 1.3%; as for `O=C(NCCc1c[nH]c2ccccc12)OCc1cn(-c2c(F)cccc2F)nn1`, -0.77%.
Turning to `CCN(CC)S(=O)(=O)c1ccc(NC(=O)CN(c2cccc(F)c2)S(C)(=O)=O)cc1`, the activation was -0.33%.
As for `CCS(=O)(=O)n1nc(-c2ccccc2)nc1SCc1ccccc1`, the figure is 13.2% (active); as for `O=C(CCOc1ccccc1)NCc1ccccc1`, 0.5%; as for `OC(CCl)CCl`, 2.07%.
With `Cn1cc([N+](=O)[O-])c(C(=O)Nc2ccc3c(c2)OCCO3)n1`, the activation was 5.47%.
As to `COC(=O)Nc1nc2ccc(C(=O)C3CC3)cc2[nH]1`, the activation is 6.35%.
For `C/C(=N\NC(=O)CSc1nc2ccccc2c(=O)n1-c1ccccc1C)c1cccs1`, the activation was -2.57%.
For the molecule `COc1ccccc1CCNC(=O)C1CCN(c2nc(C)cc(C)n2)CC1`, the activation was -1.32%.
As for `Cc1cnc(C(=O)N2CCCC(C(=O)c3ccc(C(F)(F)F)cc3)C2)cn1` (stereo unspecified), the figure is 19.4% (active); as for `O=C(COC(=O)CNC(=O)c1ccccc1F)NCC(F)(F)F`, -2.85%; as for `C[C@H](CO)N1C[C@H](C)[C@@H](CN(C)C(=O)Nc2ccccc2F)OCc2cn(nn2)CCCC1=O`, 4.8%.
On to `c1ccc(-c2cc(-c3ccccc3)[nH]n2)cc1`, for which the activation is 12.2% (active).
As for `CCOC(=O)c1cccc(NC(=O)CN(C)S(=O)(=O)c2ccc(-c3cocn3)s2)c1`, the figure is 1.77%; as for `COC(=O)Cc1nnn2c1[C@H](C)[C@@H](OC)c1cc(Br)ccc1-2`, 3.49%.
To `Cn1cc(S(=O)(=O)NC(c2ccccc2)c2ccccc2)c(=O)n(C)c1=O` belongs -1.46%; to `O=[N+]([O-])c1ccc2c(c1)Nc1nc3ccccc3nc1N2`, 27.2% (active); to `COc1ccc(N2CCN(CCNS(=O)(=O)c3ccc([N+](=O)[O-])cc3)CC2)cc1`, -4.01%.
As for `CC(=O)Nc1ccc(N2C(=O)C3C4CC(=O)C(c5ccccc54)C3C2=O)cc1` (stereo unspecified), the figure is -0.45%.
With `CCN(CC)C(=O)CC[C@@H]1CC[C@]2(CCCN(S(=O)(=O)C3CCCCC3)C2)O1`, the activation is 0.45%.
For the molecule `CCC(=O)Nc1ccc2c(c1)C(=O)N(C)[C@@H]1CC[C@@H](CC(=O)NCCc3ccccc3)O[C@H]1CO2`, the activation was 0.93%.
To `CC(=O)OC12CCCN(C1)/C(=C/c1ccncc1)C2` (stereo unspecified) belongs -1.43%; to `Cc1nc2cc(NC(=O)Nc3cccc(F)c3)ccc2n1C`, 14.2% (active).
As for `COc1ccc(/C=N/Nc2ncnc3sc4c(c23)CCCC4)cc1O`, the figure is 5.98%.
To `CN1C(=O)C2CC(O)C(SC3CC4C(=O)N(C)C(=O)C4CC3O)CC2C1=O` (stereo unspecified) belongs -0.94%; to `COc1ccccc1-c1ccc([C@@H]2C[C@H]3[C@H](CON3C)CN2S(=O)(=O)c2cc(Cl)cc(Cl)c2)cc1`, 4.17%.
Turning to `COc1ccccc1NS(=O)(=O)c1ccc(C)c(C(=O)NNC(=O)c2csc(N3CCOCC3)n2)c1`, the activation is -0.05%.
As for `Fc1cccc(Cl)c1CSc1ccc(-c2ccco2)nn1`, the figure is 10.6% (active).
To `O=C(Nc1ccccc1)O/N=C1/CCCc2occc21` belongs 1.6%; to `CCOC(=O)[C@]12CCCC3=C1N(CCC3)C(=O)[C@@H](CC(=O)N1CCSCC1)C2`, -0.16%; to `COc1ccc(-n2c(SCC(=O)Nc3ccccc3-c3ccccc3)nnc2-c2cccnc2)cc1`, 0.21%.
As for `CN(C)c1ccc(C=C2C(=O)OC3(CCCC3)OC2=O)cc1`, the figure is 11.1% (active); as for `O=C(c1ccco1)N1CCN(C(=O)c2cc(-c3ccccc3F)no2)CC1`, 0.91%.
On to `COc1ccc(CCNC(=O)NS(=O)(=O)c2ccc(C)cc2)cc1OC`, for which the activation was -1.2%.
With `Cc1cc(=O)[nH]c(SCC(=O)Nc2ccc(F)cc2F)n1`, the activation was 2.35%.
As for `O=C(Nc1ccc2ccccc2c1)Nc1ccc2snnc2c1`, the figure is 1.18%; as for `CS(=O)(=O)N1CCc2nc(-c3ccccc3)sc2C1`, 15.3% (active); as for `CCOC(=O)c1sc(/N=C/Nc2nc(C)c(C(=O)OCC)s2)nc1C`, 0.82%.
As for `O=C(C1CCN(S(=O)(=O)c2ccccc2)CC1)N1CCN(C2CCCCC2)CC1`, the figure is -4.1%.
As for `COc1ccc(CC(=O)Nc2cc(S(=O)(=O)N3CCCCC3)ccc2N2CCN(C)CC2)cc1`, the figure is -1.77%.
With `O=C(CSc1nnnn1C1CCCC1)N1CCCCC1`, the activation is 11.8% (active).
`CCOC(=O)C1CCN(C(=O)c2ccccc2N(C)S(=O)(=O)c2ccccc2)CC1`: the activation is 0.69%.
As for `O=C1CC[C@@H](COc2ccc3[nH]cc(-c4ccccc4)c3c2-c2ccccc2)N1`, the figure is -0.08%.
Turning to `CCOC(=O)N1CCN(C(=O)C[C@@H]2C(=O)N(CCc3ccc(Cl)cc3)C3=CCCC[C@]32C(=O)OCC)CC1`, the activation is -0.14%.
To `Cc1ccc(C(=O)O/N=C(\N)c2ccccn2)cc1Cl` belongs 4.09%.
As for `CCCCNc1ccc(C(=O)Nc2cccc(C)n2)cc1[N+](=O)[O-]`, the activation is 1.4%.
On to `COc1ccc(CSc2nnc(SCC(=O)Nc3ccccc3C(F)(F)F)s2)cc1`, for which the activation was -0.44%.
Regarding `O=C(NC1CCCCN(Cc2cccc(C(F)(F)F)c2)C1=O)c1ccccc1I` (stereo unspecified), the activation is -2.42%.
To `C=C1C(C(C)C)N(C)C2=NC(c3ccccc3)CC(=O)N12` (stereo unspecified) belongs -2.06%.
As for `C[C@@H]1COc2cccc(N3CCCC3)c2S(=O)(=O)N1C`, the figure is 2.34%; as for `Nc1ncc(-c2cc3ccccc3oc2=O)s1`, 11.9% (active); as for `O=C(NN1C(=O)C2C3C=CC(C4CC34)C2C1=O)c1ccc(Cl)cc1` (stereo unspecified), 0.35%.
Consider `COc1cccc(CNC(=O)[C@H]2CCCN2C(=O)[C@H]2CCCN2C(=O)c2cc(F)cc(F)c2)c1`, for which the activation was 0.08%.
To `S=c1[nH]nc(Nc2ccccc2)s1` belongs -0.56%; to `O=C(/C=C/c1cnc2ccccc2n1)NC1CCCCCC1`, 11.9% (active).
As for `CCc1ccccc1NC(=O)CSc1nnc(-c2cccs2)o1`, the figure is 2.52%.
To `Nc1cccc2c1C(=O)N(Cc1nnc(-c3ccccc3Br)o1)C2=O` belongs -2.29%; to `COc1ccc2c(C(C)c3ccc(N)cc3)cn(C)c2c1` (stereo unspecified), 0.29%.
As for `COC(=O)Cc1nnn2c1[C@H](C)[C@H](c1ccccc1[N+](=O)[O-])OCC2`, the activation was -0.34%.
To `CC[C@H](NC(=O)[C@H](Cc1ccccc1)NC(=O)[C@H]1O[C@@H](n2cnc3c(=O)[nH]c(N)nc32)[C@H](O)[C@@H]1O)c1ccccc1` belongs -0.43%; to `COc1cccc(NC(=O)N(C)C[C@@H]2OCc3cn(nn3)CCCC(=O)N([C@@H](C)CO)C[C@H]2C)c1`, -1.94%; to `O=C(NCCCN1CCOCC1)c1ccccc1NS(=O)(=O)c1ccc(F)cc1`, -1.36%.
Take `CC(C)Cc1cc(C(=O)NCCc2ccccc2)no1`: the activation was 13% (active).
For the molecule `CC1CC(C)CN(CCC(=O)Nc2ccc3c(c2)CCC3)C1` (stereo unspecified), the activation is -2.86%.
To `CN(CC(=O)Nc1ccc(Cl)cc1)CC(=O)Nc1cccc2ccccc12` belongs 0.52%; to `CCCc1cc(C(=O)Nc2ccc(Cl)cn2)cs1`, 12.9% (active); to `CN(CC(=O)Nc1c(Cl)cccc1Cl)C(=O)CC1OC(=O)c2ccccc21` (stereo unspecified), -1.08%.
As for `O=C(N1CCOCC1)N1CC[C@H]2[C@H](CCCN2Cc2ccc(F)cc2)C1`, the figure is -0.84%.
